Assay outcomes from PubChem BioAssay.
iPSC survival up – hiPSC single-cell survival enhancement | ATPlite luminescence; 100% = ROCK inhibitor wells, 0% = DMSO | survival enhancement, % at 20 µM | 360,000 tested, 0.044% active; in the data active means survival enhancement above about 18%;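 further: cells exposed to compounds for 16 hours before the ATP read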
CRFBP-R2 block – CRF-BP/CRF-R2 complex antagonism. HEK293 CRF-R2/CRF-BP, CRF-induced calcium fluorescence. inhibition, % at 11.8 µM. 350,000 tested, 0.59% active;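 active means inhibition of the ligand-induced calcium signal above about 50% at the single tested concentration, limit read from the data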
CRFBP-R2 agonist – CRF-BP/CRF-R2 complex agonism | activation, % at 13.2 µM | HEK293 CRF-R2/CRF-BP, calcium dye fluorescence (FLIPR); percent of saturating CRF peptide response | 350,000 tested, 0.46% active;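 active means activation of at least 50%, plus an integration ratio under a set limit after plate pattern correction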;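 further: plate controls were neutral control wells without compound for no effect and CRF at EC100 for full effect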
Cardio protect – modulators protecting cardiomyocytes from myocardial damage; 360,000 tested, 0.63% active; H9c2 cardiomyocytes, H2O2 injury protection, ATPLite, 2 h; protection from H2O2 cell death, % at 20 µM; AID 588492;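 active means compounds giving at least 50% protection of heart cells from peroxide-induced death in the single-dose screen, raw or plate-pattern-corrected value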;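 further: 0% = DMSO wells with peroxide and 100% = DMSO wells without peroxide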
SKN-1 inh – C. elegans SKN-1 inhibition. C. elegans VP596 Pgst-4::GFP/RFP ratio, acrylamide-induced, 24 h. inhibition, % at 21.8 µM. 360,000 tested, 0.49% active. AID 624304;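 active means interference check ratio from 0.5 to 1.5 plus GFP to RFP signal ratio inhibition reaching or exceeding a fixed threshold, cut at about 30% in these data, passing the limit was not always enough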
H9c2 TAG inh – inhibitors of triacylglycerol accumulation; H9c2 cells, Nile Red lipid (TAG) fluorescence; cells loaded with 200 µM oleic acid; inhibition, % at 12.5 µM; 230,000 tested, 0.66% active; AID 651582;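 active means pattern-corrected inhibition of lipid staining of at least 50% with the nuclear-stain viability signal not falling by more than 50%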;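 further: 0% = DMSO wells and 100% = triacsin C control wells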
* hit, by the source's call; x = no result given. In the library only some 2.5% were active in any assay of this set; here they are far more common.

SMILES	iPSC survival up	CRFBP-R2 block	CRFBP-R2 agonist	Cardio protect	SKN-1 inh	H9c2 TAG inh
COc1ccc(C(=O)c2sc3nc(C)cc(-c4cccs4)c3c2N)cc1	0.9	-69.9	66.9*	-5.3	1.1	x
COc1ccc(-n2cc(-c3ccccc3)c3c(NCCCN4CCOCC4)ncnc32)cc1	0.4	2.1	-2.8	11.6	12.2	-4.0
Cc1nc(N2CCN(c3ccccn3)CC2)c2c(C)c(C(=O)Nc3ccccc3F)sc2n1	-0.6	10.6	0.2	50.2*	-6.1	-8.5
O=c1c2ccccc2sc2ccc(Cl)cc12	-1.8	5.0	-1.1	-5.9	31.9	-11.9
CCOC(=O)/C(C#N)=C\c1ccc(N2CCN(C/C=C/c3ccccc3)CC2)cc1	4.4	-61.8	54.6*	-12.9	18.4	x
O=C(NC(C(=O)N/N=C/c1ccncc1)c1n[nH]c(=O)c2ccccc12)c1ccccc1 (stereo not drawn)	-0.4	4.5	-0.7	5.3	-19.5	-3.5
CCN1CCN(C(=O)/C(C#N)=C/c2ccc(OC(F)F)cc2)CC1	-0.5	-19.4	0.9	4.5	8.1	-9.2
CC(O)(c1cccnc1)c1nc(-c2cccc(C(F)(F)F)c2)cs1 (stereo not drawn)	-0.9	x	x	-9.6	-5.1	-14.6
CCOC(=O)c1cnc(-n2nc(C)cc2C)nc1NCc1ccc2c(c1)OCO2	-0.1	16.1	-0.7	16.5	15.6	8.0
O=[N+]([O-])c1cc2c(cc1Br)-c1ccccc1C2	-3.1	2.1	-0.3	-15.2	52.5*	8.6
CCOC(=O)CC1(CCc2ccccc2)Oc2ccccc2O1	x	x	x	x	10.6	x
CS(=O)(=O)c1ccc(-c2cnc3c(NC=O)cc(-c4ccsc4)cn23)cc1	-2.9	x	x	81.2*	18.8	26.6
O=C1OCC(O)=C1Cc1ccccc1	-3.7	15.4	0.6	2.9	13.8	-4.6
Cc1ccc(C(C)C)c(OCc2ccc(C(=O)N/N=C/c3ccc(O)c(O)c3)cc2)c1	-1.1	19.1	0.7	97.4*	-11.8	x
O=C(Nc1ccccc1)C(=O)Nc1ccc2c(c1)N(C(=O)C1CC1)CCC2	0.0	7.6	-2.2	5.6	5.6	0.8
Cc1ccc(-n2[nH]c(C)c(C=Nc3ccc4[nH]c(=O)[nH]c4c3)c2=O)cc1	-0.6	47.3	-0.4	-24.4	7.6	x
COc1cc(N=Cc2c(CO)cnc(C)c2O)cc(OC)c1OC	-0.4	13.6	-0.1	5.8	2.4	-3.5
O=C(COC(=O)Cn1cc(C(F)(F)F)ccc1=O)Nc1ccccc1	2.0	-9.9	1.1	-0.1	9.9	-0.8
Clc1ccccc1-c1nc(-c2ccc(Br)o2)no1	0.7	0.4	-0.9	-7.0	66.7*	x
CN(C)/N=C/C=C1\CC/C(=C\c2ccc(Br)cc2)C1=O	-1.5	-9.2	-0.6	-7.2	40.7*	-0.7
COC(=O)c1c(C)[nH]c(C(=O)COC(=O)CCNS(=O)(=O)c2cccc(C(F)(F)F)c2)c1C	-0.5	-7.7	0.9	-8.5	-20.4	-15.1
CCCn1cc(S(=O)(=O)c2ccc(OC)cc2)c(=O)c2cc(OCC)ccc21	-0.1	-4.0	-1.9	2.3	17.3	x
COc1ccc2c(c1)c(C(=O)O)c(C)n2-c1ccc(Cl)cc1	-0.9	105.5*	2.9	8.1	-14.8	x
Cc1sc2nc(CSCC(=O)N(CCC#N)c3ccccc3F)[nH]c(=O)c2c1C	-0.4	7.5	-0.7	59.0*	1.7	2.9
COC(=O)c1ccc2nc(-c3ccc(Cl)cc3)c(Cc3ccsc3)n2c1	-0.2	x	x	x	0.2	x
SMILES	iPSC survival up	CRFBP-R2 block	CRFBP-R2 agonist	Cardio protect	SKN-1 inh	H9c2 TAG inh
O=C(NCCc1ccccc1)C1CCC(=O)N(Cc2ccc(Cl)cc2)C1 (stereo not drawn)	-0.6	-7.8	-1.5	-5.9	14.8	10.4
Cc1ccc(NC(=O)N2CCCC2C(=O)Nc2ccc(-n3cnnn3)c(C)c2)cc1 (stereo not drawn)	-2.0	16.3	-2.2	-5.3	8.3	-12.5
O=C(COc1ccc2ccccc2c1)Nc1cccc(C(=O)Nc2ccccc2C(=O)O)c1	0.5	59.4*	0.1	6.0	-0.1	6.4
Cc1ccc(NC(=O)CSCc2cc(=O)n3ccsc3n2)cc1	-0.6	-8.0	0.8	7.7	33.8*	x
CCOC(=O)N1CCN(S(=O)(=O)c2ccc(C(=O)Nc3sc4c(c3C(N)=O)CCN(CC)C4)cc2)CC1	-0.4	-5.8	2.0	3.0	8.7	x
CCOc1ccc(N2CC(C(=O)Nc3cc(OCC)c(N4CCOCC4)cc3OCC)CC2=O)cc1 (stereo not drawn)	-0.5	8.3	-1.0	-1.1	-1.2	9.1
O=c1[nH]c2ccccc2c(O)c1O	-3.3	97.2*	-0.5	-0.9	4.0	x
COc1ccc(C(=O)c2sc3nc(C)cc(-c4cccs4)c3c2N)cc1OC	1.0	-132.2	108.2*	16.9	-10.6	x
COc1ccc(-c2csc(N3CCN(S(=O)(=O)c4ccc5c(c4)NC(=O)CO5)CC3)n2)cc1	-0.1	-1.7	-1.2	-7.5	-5.6	x
COCCNc1nc(Nc2ccc(C(=O)OC)cc2)c2sccc2n1	3.8	x	x	18.3	4.2	12.3
O=C(CCC(=O)N1CCN(C2CCCCC2)CC1)Nc1nnc(C(F)(F)F)s1	-0.8	7.5	0.3	64.7*	-10.5	-9.6
COc1ccccc1C1/C(=C(\O)c2ccc3c(c2)OCCO3)C(=O)C(=O)N1CCCn1ccnc1 (stereo not drawn)	0.4	-9.0	0.2	0.4	-3.9	x
Oc1ccc(-c2nc(-c3ccc(O)c(O)c3)cs2)cc1	-0.4	-24.6	-1.8	53.0*	-23.9	-25.1
Nc1ccc2c(c1)sc1ccccc12	-1.6	-0.1	1.9	-4.6	54.3*	x
C=CCC[C@@H](Cc1ccc(F)cc1)C(=O)OC[C@@H](Cc1c[nH]c2ccccc12)NC(=O)[C@@H](CC=C)CC(=O)NCCO	1.9	-37.2	-3.3	49.8	8.5	5.5
CCOc1cc(N2CCOCC2)c(OCC)cc1NC(=O)c1nn(CC)c(=O)c2ccccc12	-0.5	8.2	0.2	53.9*	2.7	40.5
COc1ccc(-c2sc3ccccc3c2-c2ccc(OCCN(C)C)cc2)cc1	-2.7	-12.0	3.2	-10.7	1.8	63.1*
O=S(=O)(NCC1(N2CCOCC2)CCCCC1)c1ccc(Cl)cc1C(F)(F)F	-0.4	-48.5	55.9*	-4.9	12.3	-11.0
O=C(N/N=C/c1ccc(O)c(O)c1)c1ccc(CSc2cccc3cccnc23)cc1	-1.8	77.4*	-1.2	88.1*	1.6	x
Cc1nn(-c2cc(C(F)(F)F)ccc2Cl)c2nc(C(Cl)(Cl)Cl)[nH]c(=O)c12	-0.3	52.1*	0.5	-7.2	-6.7	2.6
COC(=O)CC1N(S(=O)(=O)c2ccc(C)cc2)c2ccccc2C1(C(=O)OC)C(=O)OC (stereo not drawn)	x	x	x	x	7.0	x
COc1cc(CNC(=O)c2cc(-c3cc(Cl)ccc3C)n[nH]2)cc(OC)c1	-1.2	x	x	-0.1	26.7	4.6
